This is a sample that favours compounds with a hit; in the whole collection about 5.3% have one here.
Tau fibril FP = tau fibrillization inhibition (FP). Potency, µM (titrated, usually from 57.7 µM), for inactives: top-dose activity, negative = inhibition, most hits filed as inhibitors. 280,000 compounds, 0.39% hits. K18 P301L tau heparin fibrillization, Alexa594 FP, 6 h; further: potency means the concentration at half of the fitted maximal effect; nearly all actives have a fitted effect of over 55% in size
Target sequence (P10636 561-689 P618L limits assumed): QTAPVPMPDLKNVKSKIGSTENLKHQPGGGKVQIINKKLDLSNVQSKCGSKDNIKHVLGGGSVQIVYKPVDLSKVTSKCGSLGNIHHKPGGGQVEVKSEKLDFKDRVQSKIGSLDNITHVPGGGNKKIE
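Compound effects on tau fibrillization are measured by Alexa 594 fluorescence polarization (ex 555, em 632 nm). K18 P301L tau is used at 15 uM with 0.24 uM labeled tracer, and 20 uM heparin induces aggregation over 6 hr at 37 C.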
FBPA coupling cs = coupling enzyme interference in Giardia aldolase counter-screen | AID 2472 | coupling enzyme system counterscreen, AmpLite Red fluorescence | 290,000 compounds, 0.67% hits | activity change, negative = inhibition, % at 58.2 µM, hits read low; in the data active means activity change below about -30%
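First, compound is pin-transferred into glyceraldehyde-3-phosphate coupling-enzyme reagent at 57.5 uM final and held 10 min at RT. Next, substrate, coupling system and AmpLite Red are added. After 20 min RT, fluorescence (525/598 nm) is read.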
Tau fibril ThT = tau fibrillization inhibition (ThT binding). 270,000 compounds, 2.1% hits. AID 1460. recombinant tau K18 P301L, heparin-induced fibrillization, ThT fluorescence. P10636. Potency, µM (highest dose often 57.4 µM), without a hit: top-dose activity, negative = inhibition, usual class: inhibitors; further: potency means the concentration at half of the fitted maximal effect; nearly all actives have a fitted effect of over 55% in size
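Fibril formation assay: tau K18 P301L at 15 uM with trace Alexa 594 label, heparin inducer 20 uM, pH 7 sodium acetate buffer, 37 C for 6 hr; endpoint ThT signal.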
Tau fluor cs = counter-screen for tau fibril formation inhibitors; tau K18 P301L (four-repeat tau fragment) Alexa594 fluorescence, heparin fibrillization; Potency, µM (doses to about 57.7 µM), for inactives: at the highest dose activity change, negative = decrease; 280,000 compounds, 0.93% hits; further: potency means the concentration at half of the fitted maximal effect; nearly all actives have a fitted effect of over 55% in size
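Human K18 P301L tau (15 uM unlabeled plus 0.24 uM Alexa 594-labeled, final) in 100 mM sodium acetate pH 7 was mixed with compound and 20 uM heparin and incubated 6 hr at 37 C.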
KDM4E inh = blocks human JMJD2E demethylase activity | Potency, µM (highest dose often 57.1 µM), without a hit: at the highest dose activity change, negative = inhibition, most hits filed as inhibitors | B2RXH2 | JMJD2E catalytic domain, FDH-coupled NADH fluorescence (FDH is formaldehyde dehydrogenase) | 230,000 compounds, 1.6% hits; active means well fitted inhibition curve with a large enough effect, not every such curve was filed as active; inconclusive means small, poorly fitted or top-dose-only effect, or another doubt; inactive means no such curve, though single readings can be large or run the other way;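 further: potency means the concentration at half of the fitted maximal effect; 0% = wells with enzyme and -100% = buffer wells without enzyme; nearly all actives have a fitted effect of over 50% in size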
Target sequence (B2RXH2 1-337 limits assumed): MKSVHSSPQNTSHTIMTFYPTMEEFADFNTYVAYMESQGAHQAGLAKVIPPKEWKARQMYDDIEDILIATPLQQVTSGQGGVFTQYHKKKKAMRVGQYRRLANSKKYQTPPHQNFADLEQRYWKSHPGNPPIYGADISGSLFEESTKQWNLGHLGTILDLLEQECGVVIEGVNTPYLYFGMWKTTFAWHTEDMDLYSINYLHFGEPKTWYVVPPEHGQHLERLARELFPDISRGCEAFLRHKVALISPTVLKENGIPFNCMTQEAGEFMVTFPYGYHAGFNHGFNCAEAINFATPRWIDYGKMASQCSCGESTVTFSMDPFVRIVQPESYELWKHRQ
Sfp inh = inhibitors of Bacillus subtilis Sfp phosphopantetheinyl transferase. Q9F4F7. Biochemical Sfp PPTase activity, qHTS. Potency, µM, without a hit: largest response in the series, negative = inhibition, actives largely listed as inhibitors. 310,000 compounds, 3.5% hits. AID 1490;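 further: the enzyme is Sfp with the accession as filed and its product quenches rhodamine fluorescence; potency means the concentration at half of the fitted maximal effect; 0% = enzyme reaction without inhibitor and -100% = no enzyme wells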
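Sfp 15 nM + cpd, 15 min RT; start w/ rhodamine-CoA 5 uM, BHQ-2-YbbR 12.5 uM (final); 50 mM Hepes pH 7.6, 10 mM MgCl2, 0.01% NP-40, 0.01% BSA; read 525/598 nm at 0 and 30 min.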
Sfp PPTase conf = confirmation of Bacillus subtilis Sfp PPTase inhibitors | shares compounds with Sfp inh | Sfp PPTase enzymatic assay, qHTS titration | Potency, µM (series often up to 114 µM), inactives show top-dose activity change, negative = inhibition, actives largely listed as inhibitors | 380 compounds, 79% hits;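 further: potency means the concentration at half of the fitted maximal effect; plate controls were uninhibited Sfp reaction for no effect and no enzyme control for full effect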
Target sequence (Q9F4F7 whole entry, looked up): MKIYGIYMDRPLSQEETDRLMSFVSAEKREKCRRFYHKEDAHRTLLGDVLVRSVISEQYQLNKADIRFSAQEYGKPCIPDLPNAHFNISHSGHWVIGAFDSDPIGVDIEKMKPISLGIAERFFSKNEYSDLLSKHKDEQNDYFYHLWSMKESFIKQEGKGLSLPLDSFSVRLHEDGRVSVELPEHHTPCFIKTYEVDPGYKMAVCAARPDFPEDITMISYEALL
Sfp gel assay = Inhibits B. subtilis Sfp phosphopantetheinylation; shares compounds with Sfp inh; purified Sfp, gel-based phosphopantetheinylation read-out; Potency, µM, usual class: inhibitors; 210 compounds, 20% hits; AID 2707;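 active means potency below 100 µM; inconclusive means dose-dependent response but potency above 100 µM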;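 further: band intensities scaled against SCH202676 control wells before curve fitting; potency is an IC50 for inhibitors of Sfp transfer activity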
An asterisk follows results filed as active; i = inactive; ? = inconclusive; nt = no result given; ! = not active in a repeat; [ ] = dose if it differs, or a comment. Unless noted, the call rests on the fitted dose curve; in most records, active means well fitted curve in the direction sought with a large enough effect; inconclusive means small, poorly fitted or top-dose-only effect, or another doubt; inactive means no such curve, though single readings can be large; an effect the other way counts as inactive or inconclusive. Unless noted, on the % scale 0 is the no-effect control and ±100 the full control effect.

SMILES | Tau fibril FP | FBPA coupling cs | Tau fibril ThT | Tau fluor cs | KDM4E inh | Sfp inh | Sfp PPTase conf | Sfp gel assay
Cc1ccc(-n2cc(CNCCN3CCOC3=O)c(-c3cccc(C)c3)n2)cc1 | -9% | 5 | ? | -16% | 2% | 45µM* | -10% | i
Cc1cc(-c2ccc(S(=O)(=O)N3CCN(c4ccc(Cl)cc4)CC3)s2)on1 | -5% | nt | 5% | -19% | nt | nt | nt | nt
Nc1ccc(C(=O)n2c3ccccc3c3ccccc32)cc1 | -17% | -5 | -9% | ? | 1% | 45µM* | ? | nt
CNC[C@H](O)c1ccc(O)c(O)c1 | 13µM*! | -34* | 14µM*! | ? | 16µM* | 25µM*! | ? | i
COC(=O)c1sc(NC(=O)c2cc(-c3ccccc3)nc3ccccc23)c(C#N)c1C | ? | -73* | 28µM* | ? | -1% | 0.63µM* | 8.3µM* | nt
O=C(CSc1ccc(-c2ccco2)nn1)c1ccccc1 | -11% | 2 | ? | -23% | ? | 3.2µM* | 9.4µM* | nt
CC(C)c1ccc(Nc2ncnc3onc(-c4ccc(F)cc4)c23)cc1 | -7% | nt | -2% | -19% | nt | nt | nt | nt
c1ccc(CCc2nn3c(Cn4cnc5ccccc54)nnc3s2)cc1 | -7% | 2 | -27% | -9% | -4% | 10µM* | 13µM* | nt
Nc1c(C(=O)NC2CC2)sc2nc3c(c(-c4ccco4)c12)CC/C3=C/c1ccco1 | ? | -35* | 8.9µM* | ? | ? | 5µM* | 8.3µM* | nt
COc1cccc(N2CC(NC(=O)COc3ccccc3F)CC2=O)c1 (stereo unspecified) | 0% | nt | 1% | 4% | nt | nt | nt | nt
CCn1cc2nc(SCc3cc(C)ccc3C)n(CCc3ccccc3)c(=O)c2n1 | -12% | nt | ? | -25% | nt | nt | nt | nt
NCCC(O)C(=O)NC1C[C@@H](N)[C@H](O[C@@H]2OC(CN)C(O)C(O)C2O)C(O)[C@H]1O[C@H]1OC(CO)C(O)C(N)C1O (stereo partly specified) | -1% | 10 | -1% | -5% | -1% | -5% | nt | nt
c1ccc(CCc2nn3c(Cn4nnc5ccccc54)nnc3s2)cc1 | -8% | 1 | -12% | -6% | -14% | 13µM* | 42µM* | nt
O=C(O)[C@H](CC(=O)N1C[C@H]2CCCC[C@H]2C1)Cc1ccccc1 | nt | nt | nt | nt | nt | 13% | nt | nt
O=C(c1ccc2c(c1)N(Cc1ccc(F)cc1)C(=O)c1ccccc1S2(=O)=O)N1CCC(Cc2ccccc2)CC1 | 2% | nt | 6% | 4% | nt | nt | nt | nt
O=C(c1ccccc1)N1CCN(C(=S)NCc2ccco2)CC1 | -6% | -1 | 0% | -1% | -3% | 35µM* | 33µM* | ?
COc1ccccc1NS(=O)(=O)c1cc(NC(=O)c2sccc2C)ccc1N1CCCC1 | -8% | -8 | ? | ? | ? | 2.8µM* | 17µM* | nt
CCOC(=O)c1ccc(NC(=O)c2c(NC(=O)CCC(=O)O)sc3c2CCCCC3)cc1 | -15% | -6 | ? | -2% | -6% | 11µM* | 12µM* | i
COc1ccc(N2CCC(CNC(=O)Nc3ccc(Cl)cc3)C2)cc1 (stereo unspecified) | 10% | -4 | ? | ? | -8% | -1% | nt | nt
c1csc(-c2nn3c(C4COc5ccccc5O4)nnc3s2)c1 (stereo unspecified) | -10% | 1 | ? | -23% | 32µM* | 7.9µM* | 24µM* | nt
Cc1ccc(-c2nc3cnccn3c2Nc2ccccc2)o1 | 5% | 0 | -14% | -10% | ? | 4.5µM* | 3.3µM* | nt
CN(C)CCCN(C(=O)COc1ccc(Cl)cc1)c1nc2ccc(F)cc2s1 | 3% | -1 | 0% | -5% | 6% | -23% | nt | nt
Clc1ccc(C[n+]2csc3ccccc32)cc1 | ? | -1 | 22µM* | -12% | ? | 4µM* | 8.3µM* | 2.1µM*
Cc1cccc(N2C(=O)CSC23C(=O)N(CC(=O)NCc2ccccc2Cl)c2ccccc23)c1 (stereo unspecified) | -6% | nt | -5% | -22% | nt | nt | nt | nt
CCOc1ccc(S(=O)(=O)Nc2ccc(O)c(Sc3ncn[nH]3)c2)cc1 | 7% | 7 | -2% | -2% | 0% | -20% | nt | nt
SMILES | Tau fibril FP | FBPA coupling cs | Tau fibril ThT | Tau fluor cs | KDM4E inh | Sfp inh | Sfp PPTase conf | Sfp gel assay
Cc1ccc(C(=O)CSc2nnc3c4ccccc4nc(Cc4ccccc4)n23)cc1 | 9% | 4 | 7% | 7% | -1% | 8.9µM* | ? | i
O=C(CSc1n[nH]c(-c2ccccc2O)n1)N1CCOCC1 | 6% | 0 | 6% | 7% | ? | 3.5µM* | 15% | i
N#Cc1ccc(CSc2nnc(-c3ccccc3)n2Cc2ccco2)cc1 | 9% | 1 | -6% | 0% | 0% | -2% | nt | nt
CCc1cccc(-n2nnc(S(=O)(=O)c3ccc(OC)cc3)c2C)c1 | 5% | nt | -14% | -29% | nt | nt | nt | nt
CO/N=C(/C(=O)N[C@@H]1C(=O)N2C(C(=O)O)=C(CSc3cnns3)CS[C@H]12)c1csc(N)n1 | nt | nt | nt | nt | nt | 40µM* | 53µM* | 56µM*
COCCCNC(=O)c1ccc(-c2nc(CS(=O)(=O)c3ccc(C)cc3)c(C)o2)cc1 | -2% | nt | 3% | 0% | nt | nt | nt | nt
COc1cccc2c1C(=O)c1c(O)c3c(c(O)c1C2=O)C[C@@](O)(C(=O)CO)C[C@@H]3OC1CC(N)C(O)C(C)O1 (stereo partly specified) | nt | nt | nt | nt | nt | -6% | nt | nt
O=C(COC(=O)c1cncc(Br)c1)NCc1ccco1 | -6% | -10 | 6% | 7% | -25% | 13µM* | 47µM* | i
COc1ccc(NC(=S)N(CCC(C)C)C2CCN(C(C)C)CC2)cc1Cl | nt | -47* | nt | nt | nt | 4µM* | 1.9µM* | nt
Clc1cc(Cl)c2nc(N3CCCCC3)sc2c1 | 3% | 2 | -8% | -2% | -7% | 10µM* | 47µM* | nt
CN=c1scc(C)n1/N=C/c1cc(Br)c(O)c(Br)c1 | 9% | 10 | ? | -26% | ? | -21% | nt | nt
CCOc1ccccc1NC(=O)c1c(NC(=O)CCC(=O)O)sc2c1CCCCC2 | -1% | -6 | ? | -3% | -1% | 13µM* | 24µM* | i
Cc1ccn2c(Nc3ccc4c(c3)OCO4)c(-c3ccccn3)nc2c1 | -2% | -24 | 14% | 11% | 0% | 2.8µM* | ? | i
Cc1cc(C)nc(SCNC(=O)c2ccccc2)n1 | 3% | 4 | 4% | 6% | -3% | 7.9µM* | 53µM* | i
CCCN1C(=O)C(Cc2nc3ccccc3c(=O)n2-c2ccc(OC)cc2)c2cc(C)ccc21 (stereo unspecified) | -4% | nt | -16% | -14% | nt | nt | nt | nt
CC1(C)CC(=O)C2=C(C1)N(c1ccc(F)cc1)C(N)=C(C#N)C2c1cccs1 (stereo unspecified) | 3% | nt | -2% | -9% | -7% | 0% | nt | nt

Source: PubChem (National Center for Advancing Translational Sciences (NCATS))
